The values that follow come from PMC12136788.

In all, about 24,000 sequences were measured (“enrichment r”: median about 0.99, highest 2% from about 3.7 on). These entries were drawn from the full list.

T1: UNK ZnF1-3 (human, UniProt Q9C0B0 31-174)
T1 sequence: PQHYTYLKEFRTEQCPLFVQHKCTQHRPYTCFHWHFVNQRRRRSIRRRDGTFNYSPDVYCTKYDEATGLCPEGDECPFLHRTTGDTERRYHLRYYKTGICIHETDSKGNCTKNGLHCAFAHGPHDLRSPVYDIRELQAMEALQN

B1: chr17:88379672:88379673:+_ENSMUSG00000005370_ENSMUST00000005503|mus_mus|motif|central (ssRNA)
RNA: GGGAGUUCUACAGUCCGACGAUCUCCCUUUUGGGCUUCCUUUGACUUUGAACCUGUAUAUGGCUUUAACAUCCUUUUGCGGACCCAGCCCCUUGUUGGGCUGUCAUCAAAGAACUGUACAUGAACACGGACAGAUUUCCCUUUCAACAGAGGAUUGAGCAUCA
B2: chr2:48026839:48026840:+_ENSG00000116062_ENST00000540021|hu_hu|hu_hu_hu_mus_False|48_78 (ssRNA)
RNA: GGGAGUUCUACAGUCCGACGAUCAUAGUGAGCCACUAGCGUCCUAAAUCUGGAACAAUGGCGAUCAUCCGAAAACUGGCCGAUGAAAAACUUUCCCAGUGAAGUGUCCACAAAGCAAACACCAUACACACGAGUGUGACCAGACAACAGAGGAUUGAGCAUCA
B3: chr1:55207850:55207851:+_ENSMUSG00000025979_ENSMUST00000162364|mus_hu|FALSE|FALSE (ssRNA)
RNA: GGGAGUUCUACAGUCCGACGAUCCCGAUGAUGAAAAUAAGCAUGUGAAAAUAUUCUGUAAAUCCUACGGCAUACUGAUCCUAGUUUCGCUACAGAUGAUUCCUUUAUGCUAACCCUGCUGGGAAAAUAUUUAUUGCUAUUCAGCAACAGAGGAUUGAGCAUCA
B4: chr1:213302989:213302990:+_ENSG00000136643_ENST00000366960|hu_hu|motif|central (ssRNA)
RNA: GGGAGUUCUACAGUCCGACGAUCAGAAGCAACAGCCCCUAGUGCUGAAGAAUCCGAAGAAAGAUUGAGACCAAAAGUUCGGAUGGGAGAAUUUUGAUUGGAAGCCAUUCCAUCAUCUAACUCAGCAAGAGAAUCCACAUCAACCAACAGAGGAUUGAGCAUCA
B5: chr1:163117127:163117128:-_ENSG00000143248_ENST00000313961|hu_mus|hu_hu_hu_mus_False|78_98 (ssRNA)
RNA: GGGAGUUCUACAGUCCGACGAUCUGCUACAAAGGAUGGAGGAAAUAUCACAGGGCAUGAUUUCAUAGCCUGACCAGAUGACUACUUGAUUAGCUCCUUAUAAAAUUCAGAGCGCACAAAGCGGGGCAGAGAAUCCUUCUCCAUCAACAGAGGAUUGAGCAUCA
B6: chr3:131220538:131220539:-_ENSG00000114686_ENST00000264995|hu_mus|motif|central (ssRNA)
RNA: GGGAGUUCUACAGUCCGACGAUCUUCUUCAGAAAGAUGUUCAUCCCACCAAGUACUACUCUUGCUGUGGAGAUUUCGGACAAAGAACAAGAUAUUCUUUCUUCUCUCUAAGCCGGGGUCAGCACCUAGGCCUCUGGCGCCACACAACAGAGGAUUGAGCAUCA
B7: chr6:82862619:82862620:-_ENSMUSG00000000627_ENSMUST00000000641|mus_mus|FALSE|FALSE (ssRNA)
RNA: GGGAGUUCUACAGUCCGACGAUCAACCUGCUUGUAAUUUCCUACACACUUUUCUGGGUUCCUUUUGUCAUCCCUCAAUAGCUAGAAUGUUGUGAAGUUCAUUUUAAAUGGAAGCCAAGGAAAGAGGGCUCAGCCUCCACUCCACAACAGAGGAUUGAGCAUCA
B8: chr4:107545374:107545375:+_ENSMUSG00000028613_ENSMUST00000106731|mus_mus|FALSE|FALSE (ssRNA)
RNA: GGGAGUUCUACAGUCCGACGAUCGUUGAUGGAUAGCCACAAAGCAUAAUUUUAUUUACAAAAAAAUCAAGCCCCUCAAACCUAAAAAAGCUCUCAACUCAAACAUCCUCUGUAAAUACUGUAUUCAAAUGAUGAGUGAAGUUUCAACAGAGGAUUGAGCAUCA
B9: chr1:174973770:174973771:+_ENSG00000116161_ENST00000406752|hu_mus|FALSE|FALSE (ssRNA)
RNA: GGGAGUUCUACAGUCCGACGAUCGAGUUCCGUCUCAAUCUUGGACUUUUCACUUGUAAGAGUAUCACGUAGUCUUUUCCUAGUGGACUUUUCCAGCAAUACUUUGACCUCUUCUAGGUCUUUCUGCAACUCUUCCAAAACGGACAACAGAGGAUUGAGCAUCA
B10: chr22:19452774:19452775:-_ENSG00000070010_ENST00000399523|hu_hu|hu_hu_hu_mus_False|1_68 (ssRNA)
RNA: GGGAGUUCUACAGUCCGACGAUCCUUCUCAUUGUAGUUGAUAGCAAUCACAUCUCCAGUCGUCAGACAGGCAAAGUUUCUCAAUGCAUUUUCUAAUACCGCUUUAGGGUUGGUAAUAUCCAGGAAGUCUGGGCUCUGAGGUUGCAACAGAGGAUUGAGCAUCA
B11: 64993253_64993373_409_3pUTR_ENSMUSG00000029920_ENSMUST00000031984|mouse|control|control (ssRNA)
RNA: GGGAGUUCUACAGUCCGACGAUCCUUCAGCACUAAGAGAAAUUGGUGACGAAGGACGGGCCUGGGAGGGCUGAGGGGCUGCUUCGGGUGCUUCCUCAAUCUUACUCCUUUUCUCAAAGCGAAAACGGUCCAAGUUGAAAAGAUCAACAGAGGAUUGAGCAUCA
B12: chr2:160855017:160855018:-_ENSMUSG00000057133_ENSMUST00000039782|mus_hu|FALSE|FALSE (ssRNA)
RNA: GGGAGUUCUACAGUCCGACGAUCAUCCUUUUCGAGCUCUUCCAUUGUGGCCCAUUUACAAUGUAAGUAGGAAAAAUUUCUAUACUUAACGUAGAACAGCUCCAAGUCGAACGGAGGUUCUCCUGGGUGAACCUCCUGGACAGUCAACAGAGGAUUGAGCAUCA
B13: chr14:63761926:63761927:+_ENSMUSG00000021939_ENSMUST00000006235|mus_mus|FALSE|FALSE (ssRNA)
RNA: GGGAGUUCUACAGUCCGACGAUCCUGCCAAUGUCAAGCAGAGGGAGAAUUGGUUUAUUGGCACAGACAUUCCUUGUUAAACUACAGGGUUAAGUGGUAACUACAACAAAAAGCAAGUUUUUUUUUCCAGACUAGUUUCAUUGUCAACAGAGGAUUGAGCAUCA
B14: chr1:23381596:23381597:+_ENSG00000004487_ENST00000356634|hu_hu|motif|central (ssRNA)
RNA: GGGAGUUCUACAGUCCGACGAUCAGUUGGUAGGGGUUUUAUCCUCUUAUAGAUGCCGAAGUUGAUAAGACCAUGACGCUCGGAAUAACUGUGAACUCGGUGGACAAGCACAGUAUCACUGUUAUAAGGUGCUUCUAAUUGUUGCAACAGAGGAUUGAGCAUCA

The test deals with T1, UNK ZnF1-3. In words: nsRBNS (natural sequence RNA bind-n-seq); RBNS binding buffer (assumed for nsRBNS): 25 mM Tris pH 7.5, 150 mM KCl, 3 mM MgCl2, 0.01% Triton X-100, 500 ug/ml BSA, 20 U/ml SUPERase-In, 4 C; UNK is unkempt and MSI1 is Musashi-1; names of the RNAs are library labels; protein concentration not given here; high values mean tight binding.
B1: the binding signal was found to be 0.538 enrichment R.

Take B2: the binding signal was 1.26 enrichment R.

B3 yielded a binding signal of 1.13 enrichment R.

In the case of B4, the binding signal was found to be 2.3 enrichment R.

B5: the binding signal was 1.46 enrichment R.

For the molecule B6, the binding signal was found to be 0.785 enrichment R.

As to B7, the binding signal came to 0.841 enrichment R.

For the molecule B8, the binding signal came out at 1.47 enrichment R.

In turn, B9 gave a binding signal of 0.405 enrichment R.

Take B10: the binding signal came to 1.02 enrichment R.

For the molecule B11, the binding signal is 1.21 enrichment R.

In the case of B12, the binding signal is 0.672 enrichment R.

B13 returned a binding signal of 1.12 enrichment R.

In turn, B14 had a binding signal of 0.878 enrichment R.
